Data: PubChem BioAssay (Tox21)
Inconclusive results are not listed. Unmarked numbers belong to inactive results. Activity calls are given as the source filed them. The call rests on the fitted dose curve; in most records, active means well fitted activation curve with a large enough effect in the signal ratio in the repeat runs (not every such curve was filed as active); inconclusive means weak or mixed curves; inactive means flat fitted curve, though single readings scatter; the % refers to the signal ratio.

experiment: p53 small molecule agonists, cell-based qHTS assay (AID 1963582); conditions: HCT-116 p53RE-bla reporter, beta-lactamase FRET ratio, 16 h; series mostly up to 66 µM; activation: at the top concentration
Source text: National Center for Advancing Translational Sciences [NCATS]
Division of Preclinical Innovation [DPI]
U.S. Environmental Protection Agency [EPA]
National Institutes of Environmental Health Sciences [NIEHS]
National Toxicology Program [NTP]
U.S. Food and Drug Administration [FDA]
p53, a tumor suppressor protein, is activated following cellular insult, including DNA damage and other cellular stresses. The activation of p53 regulates cell fate by inducing DNA repair, cell cycle arrest, apoptosis, or cellular senescence. The activation of p53, therefore, is a good indicator of DNA damage and other cellular stresses. […] The activation of the reporter gene under culture conditions can be detected by fluorescence intensity. This cell line was used to screen the Tox21 10K compound library in a 1536-well plate format and to identify agonists that activate the p53 signaling pathway.
Tox21 Assay Protocol Summary:
The p53RE-bla cells were dispensed at 4,000 cells/5 ul/well in 1536-well black wall/clear bottom plates using a Multidrop dispenser. After the assay plates were incubated at a 37 C/5% CO2 incubator for 5 hours, 23 nL of compounds dissolved in DMSO, positive controls or DMSO only was transferred to the assay plate by a pin tool. The plates were incubated at 37 C for 16 hours. After 1 uL of LiveBLAzerTM B/G FRET substrate was added using a Flying Reagent Dispenser, the plates were incubated at room temperature for 2 hours, and fluorescence intensity was measured by an Envision plate reader.
On the % scale 0 is the no-effect control and ±100 the full control effect; potency means the concentration at half of the fitted maximal effect.

Point of comparison: `O=C(CCCN1CCN(c2ccc(F)cc2)CC1)NC1c2ccccc2CSc2ccccc21` (stereo not given), “activation” value -7.79% [at 30.3 µM]. Against it:
- CCCCCCCCCCC[C@@H](C[C@@H]1OC(=O)[C@H]1CCCCCC)OC(=O)[C@H](CC(C)C)NC=O — higher, -6.97% [at 30.3 µM]
- COc1ccc2cc([C@H](C)C(=O)O)ccc2c1 — higher, -0.79% [at 30.3 µM]
- CCCCCCCCCCCCCCCBr — higher, 0.168% [at 30.3 µM]
- Sc1nc(S)nc(S)n1 — higher, -1.65% [at 30.3 µM]
- NC(CSCC(=O)O)C(=O)O (stereo not given) — higher, -2.95% [at 30.3 µM]
- Brc1c(NC2=NCCN2)ccc2nccnc12 — higher, -0.493% [at 30.3 µM]
- NS(=O)(=O)c1cc2c(cc1Cl)NC(CSCc1ccccc1)=NS2(=O)=O — higher, -0.558% [at 30.3 µM]
- CC(=O)Oc1cccc(C)c1 — higher, 0.618% [at 30.3 µM]
- CCNC(=O)/C=C/c1cccc(Br)c1 — higher, -1.07% [at 30.3 µM]
- C=Cc1c(C)c2cc3[nH]c(cc4nc(cc5nc(cc1[nH]2)C(C)=C5CCC(=O)O)C(CCC(=O)O)=C4C)c(C)c3C=C — higher, -1.08% [at 30.3 µM]
- CN1CCN(C(=O)C2CCCCC2)CC1 — higher, 0.0378% [at 30.3 µM]
- CC(COc1ccccc1)NN (stereo not given) — higher, -0.511% [at 30.3 µM]
- CCCc1ccc(OCC(=O)N2CCN(C(=O)COc3ccc(CCC)cc3OC)CC2)c(OC)c1 — higher, -6.25% [at 30.3 µM]
- CC/C=C\CCOC(C)OCC (stereo not given) — higher, -0.0546% [at 30.3 µM]

Point of comparison: `CCCn1cc[n+](C)c1C`, “activation” value -1.55%. Against it:
- OCCCCCO — higher, -0.204%
- CC1(C)[C@@H](O)CC[C@]2(C)[C@H]3C(=O)C=C4[C@@H]5C[C@@](C)(C(=O)O)CC[C@]5(C)CC[C@@]4(C)[C@]3(C)CC[C@@H]12 — higher, 7.9%
- CC(C)c1ccccc1 — higher, -0.269%
- CCNc1nc(NC(C)CC)nc(OC)n1 (stereo not given) — higher, 0.27%
- CCCCO — higher, -1.03%
- CCCC/C=C/CCCCO — higher, -1.43%
- CCOC(=O)CC(=O)C(=O)OCC — lower, -4.53%
- CCCCCCCCCCCCN1CCCCCC1=O — lower, -7.79%
- CCCCCCCC/C=C\CCCCCCCC(=O)OCCOC(=O)CCCCCCC/C=C\CCCCCCCC — lower, -6.13%
- CCN1CCOCC1 — higher, 8.29%
- O=C1OC(=O)c2cc(Oc3ccc4c(c3)C(=O)OC4=O)ccc21 — higher, 2.47%
- CCCC(CC)CCCCCCCN (stereo not given) — higher, 3.21%
- O=C(c1ccc(O)cc1)c1ccc(O)c(O)c1O — lower, -3.16%
- C[C@@H](O)C(=O)O — higher, 1.15%
- O=P(c1ccccc1)(c1ccccc1)c1ccccc1 — higher, -0.0532%
- CCOc1ccc2nc(N)sc2c1 — higher, -0.142%
- COC(C(=O)O)c1ccccc1 (stereo not given) — higher, 6.36%
- CC1(C)C(=O)NC(=O)N1CO — higher, -0.128%
- C=CCOCC(O)CCl (stereo not given) — higher, -0.0552%
- CCC(C)O (stereo not given) — higher, 0.281%

In the case of `NC(Cc1ccc(F)cc1)C(=O)O` (stereo not given), the activation is reported as 1.84% [at 5.99 µM].

In the case of `O=C(NOCC1CC1)c1ccc(F)c(F)c1Nc1ccc(I)cc1Cl`, the Potency is reported as 19.9 µM (active).
In the case of `COc1cccc2c1C(=O)c1c(O)c3c(c(O)c1C2=O)C[C@@](O)(C(=O)CO)C[C@@H]3O[C@H]1C[C@H](N)[C@H](O[C@@H]2CCCCO2)[C@H](C)O1`, the Potency is reported as 1.78 µM (active).

For `CC(CN)CC(C)(C)CCN` (stereo not given), the “activation” value was 0.274% [at 172 µM].
